High-throughput results deposited in PubChem BioAssay by several laboratories.
A selection: hits, their analogues and other compounds. The true share with any hit is near 3.7%.
V-ATPase pHluor: yeast V-ATPase proton transport regulation by pHLuorin | S. cerevisiae, pHLuorin cytosolic pH fluorescence | response, % at 10 µM | 0.37% of 350,000 active | AID 504577; in the data active = response mostly above about 7.3%, no sharp cut-off; inactive = mostly below about 5.4%; note: actives read high
tim10-1 inh: tim10-1 yeast growth inhibition; S. cerevisiae tim10-1 ts strain growth, BacTiter-Glo, 24 h; inhibition, % at 20 µM; 2.2% of 330,000 active; AID 463190;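 active = inhibition of at least 40%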;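 note: mutant grown at 25 °C; 0% = DMSO wells with yeast and 100% = wells holding no yeast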
tim23-1 inh: tim23-1 yeast growth inhibition | 1.3% of 330,000 active | inhibition, % at 20 µM | S. cerevisiae tim23-1 growth, BacTiter-Glo luminescence, 24 h;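 active = growth inhibition of the mutant yeast at or above 50%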;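 note: temperature-sensitive mutant grown at 25 °C; plate controls were DMSO-treated mutant yeast for no effect and medium wells lacking yeast for full effect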
PfHsp90 set2: reduces growth (ATP signal) of yeast expressing P. falciparum Hsp90 | inhibition, % at 9.4 µM | AID 504621 | 0.32% of 310,000 active | S. cerevisiae expressing PfHsp90, BacTiter-Glo ATP, 48 h; yeast lacking PDR1 and PDR3 efflux regulators;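 active = every replicate shows inhibition above about 80%, whatever the replicate mean, limit read from the data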;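 note: 0% = DMSO neutral controls and 100% = 20 µM radicicol positive controls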
TIM10 inh: TIM10 yeast growth inhibition; S. cerevisiae TIM10 strain growth, BacTiter-Glo luminescence, 24 h; inhibition, % at 10 µM; 1.4% of 330,000 active; AID 463195;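 active = inhibition of 40% or more at the single tested concentration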;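 note: wild-type TIM10 isogenic control strain grown at permissive 25 °C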
tim10-1 conf: confirmation of tim10-1 mutant yeast growth inhibitors; shares compounds with tim10-1 inh; S. cerevisiae tim10-1 ts strain growth, BacTiter-Glo, 24 h; inhibition, % at 20 µM; 56% of 7,400 active; AID 463213;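 active = inhibition of yeast growth at or above a set limit in either of two repeat tests at 20 µM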;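 note: tim10-1 mutant grown at permissive 25 °C to find synthetic lethal compounds; 0% = DMSO yeast wells and 100% = medium wells without yeast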
tim10 confirm: TIM10 yeast growth inhibition, confirmed; shares compounds with TIM10 inh; S. cerevisiae tim10 strain growth, BacTiter-Glo luminescence, 24 h; inhibition, % at 10 µM; 63% of 4,600 active;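 active = inhibition of yeast growth at or above a set limit in either of two replicates at 10 µM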;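 note: this counterscreen used the strain with wild-type TIM10; 0% = yeast with DMSO and 100% = medium wells lacking yeast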
tim23-1 confirm: tim23-1 yeast growth inhibition, confirmed; shares compounds with tim23-1 inh; S. cerevisiae tim23-1 growth, BacTiter-Glo luminescence, 24 h; inhibition, % at 20 µM; 83% of 4,400 active; AID 463218;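 active = inhibition above about 39% in either of two replicate wells at 20 µM, limit read from the data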;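 note: temperature-sensitive tim23-1 mutant grown at 25 °C; 0% = DMSO wells with yeast and 100% = medium wells without yeast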
* hit, by the source's call; . = not tested or not shown.

SMILES	V-ATPase pHluor	tim10-1 inh	tim23-1 inh	PfHsp90 set2	TIM10 inh	tim10-1 conf	tim23-1 confirm	others
COC(Cn1c2c(c3cc(C)ccc31)CCCC2NCc1ccccc1)OC (configuration not stated)	-1.8	.	.	.	.	.	.
COC(=O)CCC(=O)OC1(C)C(=O)C2=COC(c3ccc(OC)cc3)=CC2=C(Br)C1=O (configuration not stated)	.	8.6	25.7	.	-2.1	.	.
CCOc1ccc(-n2c(=S)sc3c(=O)n(-c4ccc(F)cc4)c(SCC(=O)O)nc32)cc1	6.2	23.7	1.5	-16.9	1.2	.	.
O=C(Nc1ccccc1)N1CCn2c1nc1ccccc12	2.8	37.0	27.5	3.1	5.4	.	.
COc1ccc(-c2csc(NC(=O)c3ccccc3F)c2C(=O)O)cc1	0.7	80.8*	85.4*	28.5	75.2*	74.8*	85.9*	tim10 confirm=72.1*
S=C(NNc1ccc2ccccc2c1)NC1CCCCC1	-0.6	48.5*	51.8*	-39.3	50.7*	53.0*	51.6*	tim10 confirm=56.4*
O=C(NC(=S)NCCN1CCOCC1)c1ccc(Cl)cc1Cl	0.5	9.8	-9.1	9.3	0.0	.	.
COC(=O)c1ccccc1NC(=S)NC(=O)c1ccc2c(c1)OCO2	-0.6	63.0*	72.2*	7.7	61.7*	40.8*	39.3*	tim10 confirm=45.0*
O=C(N/N=C/c1ccco1)c1ccccc1OCc1ccccc1Cl	0.8	43.9*	50.6*	-2.7	42.2*	41.4*	48.2*	tim10 confirm=37.6*
O=C(COc1ccccc1Br)c1ccc(O)cc1O	0.5	49.7*	65.7*	-16.4	32.1	39.5*	57.5*
Cc1cccc2c1NC(=O)/C2=C\C(=O)c1cccs1	-0.2	83.3*	81.1*	-27.5	81.8*	87.4*	76.7*	tim10 confirm=88.2*
Cc1cc(C)nc(S/C=C/C(=O)c2ccc(F)cc2)n1	.	41.4*	55.9*	.	48.2*	27.6	45.7*	tim10 confirm=39.4*
O=C(NNC(=S)NC(=O)c1ccco1)c1ccc(F)cc1	-3.2	-1.9	-47.3	15.7	7.7	.	.
CCOC(=O)CN1C(=O)S/C(=C/c2ccc(N3CCCCC3)o2)C1=O	0.7	32.3	25.7	6.7	9.5	.	.
COc1ccccc1CNC(=O)CS(=O)(=O)c1ccccc1	1.3	6.7	7.6	-33.3	7.0	.	.
Cc1ccc(S(=O)(=O)CCC(=O)NCCC2=CCCCC2)cc1	1.0	4.4	8.1	.	-5.7	.	.
Cc1ccnc(N2C(=O)c3cccc4c([N+](=O)[O-])ccc(c34)C2=O)c1	-27.0	89.9*	73.8*	-37.7	89.8*	89.8*	77.7*	tim10 confirm=96.8*
CCCNC(=O)c1ccc2c(c1)C1C3CCC(C3)C1C(c1ccccc1)N2 (configuration not stated)	18.6*	46.9*	53.2*	-15.5	37.3	44.2*	57.5*
CC[C@]12c3[nH]c4cc(-c5ccco5)ccc4c3CCN1C(=O)[C@@H](CC(=O)NC(C)(C)C)C[C@@H]2C(=O)N1CCN(C(=O)c2ccco2)CC1	1.0	15.0	39.5	-8.0	1.3	.	.
COc1ccc(NC(=O)c2ccco2)cc1NC(=O)c1ccc(Br)o1	1.2	43.9*	55.2*	10.7	76.4*	22.7	74.5*	tim10 confirm=61.0*
O=[N+]([O-])c1cc(-c2nc(-c3ccncc3)no2)cc([N+](=O)[O-])c1	1.6	76.1*	72.2*	29.1	68.5*	66.9*	81.2*	tim10 confirm=-17.3
Cc1cc(NC(=O)OC2CCCCC2)ccc1[N+](=O)[O-]	1.6	48.7*	53.2*	-26.4	33.6	24.9	55.2*
CCn1c(O)c(/C=C2\C=NN=C2c2ccccc2)sc1=S	0.9	51.4*	50.3*	10.6	32.6	32.5*	53.6*
C=CCNC(=O)C1CCN(c2cc(C)nc(-c3ccccc3)n2)CC1	2.5	13.8	4.7	22.2	6.1	.	.
